{"source": "PubChem BioAssay", "experiment": "compounds distorting NS3 helicase fluorescence signal – biochemical, NIH Clinical Collection, artefact control for HCV NS3 helicase inhibitor project (AID 743272);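 note: HCV NS3 helicase with a Cy5 labelled single stranded DNA probe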", "conditions": "fluorescence interference counterscreen, HCV NS3 helicase assay; stronger effect = lower value", "note": "Unmarked numbers belong to inactive results. The rule behind the calls is not given here."}
{"smiles": "CC#C[C@]1(O)CC[C@H]2[C@@H]3CCC4=CC(=O)CCC4=C3[C@@H](c3ccc(N(C)C)cc3)C[C@@]21C", "values": [{"measurement": "fluorescence ratio", "value": 0.97}]}
